Screens (PubChem BioAssay)
Cycloheximide cs – counter-screen hit for Shiga toxin inhibitors, cycloheximide | max response, % | actives 12% (n = 300,000) | cell reporter, cycloheximide protein synthesis inhibition counterscreen | AID 2314; in the data active = max response mostly above about 13%, no sharp cut-off; inactive = mostly below about 14%; also: read at 38.3 µM for the half of the compounds with a filed dose
Lassa entry inh – Lassa virus entry inhibition | Lassa virus pseudotype entry inhibition, cell reporter | Potency, µM (doses to about 37.9 µM), most hits filed as inhibitors | actives 1.2% (n = 300,000) | AID 540256; calls by dose curve; tested in HEK293 cells; also: nearly all actives have a fitted effect of over 50% in size
MARV entry inh – blocks Marburg virus binding to or entry into cells; AID 540276; actives 1.8% (n = 300,000); Marburg virus pseudotyped entry inhibition, cell reporter; Potency, µM (doses to about 37.8 µM), actives largely listed as inhibitors; calls by dose curve; tested in HEK293 cells
Shiga inhibitor – inhibitors of Shiga toxin in Vero cells; Vero cells, Shiga toxin protein synthesis inhibition reporter; inhibition, % at 38.7 µM; actives 9.2% (n = 290,000); in the data active = inhibition mostly above about 28%, no sharp cut-off; inactive = mostly below about 43%
Each line names hits and unclear results; the compound was inactive in the other large screens. The list is not random: actives were taken first. Their share in the collection is about 12%.

C=CCn1c(O)c(C(C)=NCCc2ccccc2)c(=O)[nH]c1=O	none
Cc1ccc(C)c(C(=O)COc2ccccc2[N+](=O)[O-])c1	Cycloheximide cs 36.3, Shiga inhibitor 25.5
NC(=O)c1ccccc1NC(=O)Nc1ccccc1Cl	none
COc1ccc(CCNC(=O)c2ccc3c(c2)OCO3)cc1	Cycloheximide cs 27, Lassa entry inh inconclusive, MARV entry inh inconclusive
O=c1c2ccccc2nc(N/N=C/c2c(O)ccc3ccccc23)n1O	Cycloheximide cs 40, Lassa entry inh 0.63µM, MARV entry inh 0.79µM, Shiga inhibitor 53
Brc1ccc(-c2ccc(/C=N/Nc3nc(N4CCOCC4)nc(N4CCOCC4)n3)o2)cc1	MARV entry inh 4µM
COc1ccc(CNc2ccc(N3CCOCC3)cc2)cc1	Cycloheximide cs 22 (no result: Lassa entry inh, MARV entry inh)
Cc1ccc2c(CC(=O)N(Cc3cccc(Cl)c3)C3CCS(=O)(=O)C3)coc2c1 (stereo not drawn)	none (no result: Cycloheximide cs, Shiga inhibitor)
CC#CC(=O)N1CCC(n2nccc2NC(=O)c2ccc3c(c2)OCO3)CC1	Cycloheximide cs 23, Shiga inhibitor 72 (no result: Lassa entry inh, MARV entry inh)
COc1ccc(NS(=O)(=O)c2cccc(-c3nnc(-c4ccccc4)o3)c2)cc1	Cycloheximide cs 15, Shiga inhibitor 57
CC(C)NC(=S)N/N=C/c1ccc(C(C)(C)C)cc1	Cycloheximide cs 21, Lassa entry inh inconclusive, MARV entry inh inconclusive
Cc1cnc(NC(=O)Cc2ccccc2Cl)s1	none
COc1ccc(-n2nc(C(=O)NCC(=O)N3CCCCCC3)c3ccccc3c2=O)c(OC)c1	Cycloheximide cs 16, MARV entry inh inconclusive
O=[N+]([O-])c1cccnc1Sc1ccc(Cl)cc1	MARV entry inh inconclusive
COC(=O)c1cccc2nc3c(C(C)O)cccc3nc12 (stereo not drawn)	Cycloheximide cs 8.1 (no result: Lassa entry inh, MARV entry inh)
O=C(Nc1ccc(Br)cc1)c1cccc(N2C(=O)C3C4C=CC(C4)C3C2=O)c1 (stereo not drawn)	none
O=C(Nc1nc2n(n1)C(c1ccccc1)C=C(c1ccccc1)N2)c1ccccc1 (stereo not drawn)	none (no result: Cycloheximide cs, Shiga inhibitor)
Cc1cccc(C)c1OCc1cc(C(=O)N2CC3C[C@@H]4CC2C[C@H](C3)C4)no1	Cycloheximide cs 65.4, MARV entry inh inconclusive, Shiga inhibitor 96.4
O=C(/C=C/c1ccccc1)Nc1nc(-c2ccncc2)cs1	Cycloheximide cs 28, Lassa entry inh inconclusive, MARV entry inh inconclusive
COc1ccccc1N1CCN(CCCCCCOc2ccc(F)cc2)CC1	Lassa entry inh inconclusive, MARV entry inh 18µM
CCC(C)n1c(=N)c(C(=O)NC2CCCCC2)cc2c(=O)n3cc(C)ccc3nc21 (stereo not drawn)	none (no result: Cycloheximide cs, Shiga inhibitor)
CC(=O)NC(=O)c1cnn(-c2ccccc2)c1N	MARV entry inh inconclusive
COC(=O)CC1Oc2ccccc2-n2cc(-c3ccc(Cl)cc3)nc21 (stereo not drawn)	none (no result: Cycloheximide cs, Shiga inhibitor)
Cc1cccnc1NC(=S)Nc1ccc(Cl)c(Cl)c1	Cycloheximide cs 32, Shiga inhibitor 103 (no result: Lassa entry inh, MARV entry inh)
COc1ccc(CCNC(=O)Cn2nnc(-c3ccccc3F)n2)cc1OC	none
CC1(C)CCC[C@@](C)([C@H]2CC[C@]3(C)[C@@H]2[C@H](O)C[C@@H]2[C@@]4(C)CC[C@H](O)C(C)(C)[C@@H]4[C@@H](O)C[C@]23C)O1	none (no result: Lassa entry inh, MARV entry inh)
O=C(c1cnc(N2CCCCC2)c2ccccc12)N1CCN(c2ccc(Cl)cc2)CC1	none (no result: Cycloheximide cs, MARV entry inh, Shiga inhibitor)
Fc1ccc(OCc2nc(-c3cccs3)no2)cc1	Cycloheximide cs 41, MARV entry inh inconclusive, Shiga inhibitor 110
N#Cc1c(-c2cccs2)nc(SCc2ccc(Cl)cc2)[nH]c1=O	MARV entry inh inconclusive
CC1CCCC(C)N1/N=C/c1ccc([N+](=O)[O-])cc1 (stereo not drawn)	Cycloheximide cs 42.7, Shiga inhibitor 54.1
C=CCN=C1NN=C(c2ccc3c(c2)OCCO3)CS1	Cycloheximide cs 21, Lassa entry inh 0.46µM, MARV entry inh 0.92µM, Shiga inhibitor 41
Cc1c(Cl)sn(-c2ccc(Cl)cc2)c1=O	Cycloheximide cs 35, Lassa entry inh 9.2µM, MARV entry inh inconclusive, Shiga inhibitor 92
CSc1ccc(CN(C)CC(=O)NCc2ccccc2)cc1	Lassa entry inh inconclusive
COc1ccc(CNC(=O)CN2C(=O)c3ccc([N+](=O)[O-])cc3C2=O)cc1	none
CCN1CCN(CCCNC(=O)C2c3ccccc3C(=O)N(c3ccc(OC)cc3)C2c2ccc(OC)cc2)CC1 (stereo not drawn)	MARV entry inh inconclusive
O=C(NCCS(=O)(=O)N1CCN(c2ccccc2F)CC1)c1cccc(Br)c1	none (no result: Lassa entry inh, MARV entry inh)
CC1CC1C(=O)Nc1nc(-c2ccc(Cl)s2)cs1 (stereo not drawn)	Cycloheximide cs 38, Shiga inhibitor 131 (no result: Lassa entry inh)
COc1ccc(N2C(=O)CSC23C(=O)N(CC(=O)NCCc2ccccc2)c2ccccc23)cc1 (stereo not drawn)	none (no result: Cycloheximide cs, MARV entry inh, Shiga inhibitor)
c1ccc(-n2nc3c(ccc4cnnc43)[nH]2)cc1	Cycloheximide cs 43, MARV entry inh inconclusive, Shiga inhibitor 83
CC(C)(C)c1cnnn1-c1ccc(NC(=O)c2ccc3c(c2)OCO3)cc1	Cycloheximide cs 13, Shiga inhibitor 28
CCOC(=O)c1cnc(SCC#N)nc1N	none
